Assay results: PubChem BioAssay (Tox21)
Values joined by “and” are separate entries in the source; they are usually repeats but may differ in a detail not shown here. Equal values may be shown once. Records with an inconclusive call do not appear. Some structures have more than one record in an assay (separate samples or runs), and their calls can disagree. Active and inactive are the calls of the source. Calls follow the shape of the dose curve; as a rule, active = well fitted curve in the direction sought with a large enough effect in the repeat runs; inconclusive = weak or mixed curves; inactive = no such curve, though single readings can be large; an effect the other way counts as inactive or inconclusive.

Experiments:
[1] = qHTS RealTime-Glo MT Cell Viability Assay in HEK293 cells - 16 hour (AID 1224872); also: nearly all actives have a fitted effect of over 50% in size; also: potency is read from the fitted curve at half-maximal effect
Summary of the method: (§1)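 Viability tracked continuously by luminescence as live cells reduce a prosubstrate for NanoLuc; HEK293 cells preincubated 5 h, compound-treated at 37 C, and read at 0, 8, 16, 24, 32 and 40 h.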

[2] = qHTS RealTime-Glo MT Cell Viability Assay in HepG2 cells - 8 hour (AID 1224873); also: nearly all actives have a fitted effect of over 55% in size; also: potency is read from the fitted curve at half-maximal effect
Summary of the method: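 HepG2 cells (600/well) mixed with RealTime-Glo MT reagent, settled 5 h at 37 C/5% CO2 before compound addition. Nonlytic NanoLuc luminescence from viable-cell prosubstrate reduction read repeatedly during 40 h treatment at 37 C.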

[3] = qHTS RealTime-Glo MT Cell Viability Assay in HEK293 cells - 40 hour (AID 1224874); settings: RealTime-Glo luminescence; max response: stronger effect = lower value; also: nearly all actives have a fitted effect of over 50% in size; also: potency is read from the fitted curve at half-maximal effect
Summary of the method: (§2)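 Cells were seeded together with NanoLuc luciferase and a prosubstrate that viable cells reduce to a luciferase substrate. After a 5 h incubation at 37 C/5% CO2, compounds were added and luminescence was measured repeatedly during 40 h of treatment.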

[4] = A CellTox Green Cytotoxicity Assay to monitor cytotoxicity in HEK293 cells - 24 hour (AID 1224875); also: series mostly up to about 77 µM; nearly all actives have a fitted effect of over 45% in size
Summary of the method: (§3)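 Nonlytic real-time cytotoxicity: HEK293 + CellTox Green reagent plated, 5 h preincubation, pintool compound addition (23 nL in DMSO), 37 C for 40 h, fluorescence measured at successive time points.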

[5] = qHTS RealTime-Glo MT Cell Viability Assay in HepG2 cells - 32 hour (AID 1224877); also: nearly all actives have a fitted effect of over 55% in size
Summary of the method: (§4)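 Viability was tracked continuously by NanoLuc luminescence from prosubstrate reduced by living HepG2 cells, at successive time points over 40 h of compound exposure. Cells with reagent were preincubated 5 h at 37 °C before compound addition.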

[6] = qHTS RealTime-Glo MT Cell Viability Assay in HEK293 cells - 0 hour (AID 1224880); also: top concentration of the series differs between compounds; nearly all actives have a fitted effect of over 45% in size
Summary of the method: as §2

[7] = A CellTox Green Cytotoxicity Assay to monitor cytotoxicity in HEK293 cells - 32 hour (AID 1224881); also: nearly all actives have a fitted effect of over 40% in size; also: potency is read from the fitted curve at half-maximal effect
Summary of the method: as §3

[8] = A CellTox Green Cytotoxicity Assay to monitor cytotoxicity in HepG2 cells - 0 hour (AID 1224882); also: nearly all actives have a fitted effect of over 35% in size
Summary of the method: (§5)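 Read-out is fluorescence of a cyanine dye excluded from live cells that stains DNA of dead HepG2 cells, with signal proportional to cytotoxicity. Plates were read at 0, 8, 16, 24, 32 and 40 h after compound addition.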

[9] = A CellTox Green Cytotoxicity Assay to monitor cytotoxicity in HEK293 cells - 8 hour (AID 1224884); also: nearly all actives have a fitted effect of over 35% in size; also: potency is read from the fitted curve at half-maximal effect
Summary of the method: as §3

[10] = qHTS RealTime-Glo MT Cell Viability Assay in HepG2 cells - 16 hour (AID 1224885); also: nearly all actives have a fitted effect of over 50% in size; also: potency is read from the fitted curve at half-maximal effect
Summary of the method: as §4

[11] = qHTS RealTime-Glo MT Cell Viability Assay in HEK293 cells - 24 hour (AID 1224886); also: nearly all actives have a fitted effect of over 50% in size; also: potency is read from the fitted curve at half-maximal effect
Summary of the method: as §1

[12] = qHTS RealTime-Glo MT Cell Viability Assay in HEK293 cells - 8 hour (AID 1224887); also: nearly all actives have a fitted effect of over 50% in size; also: potency is read from the fitted curve at half-maximal effect
Summary of the method: as §2

[13] = A CellTox Green Cytotoxicity Assay to monitor cytotoxicity in HEK293 cells - 16 hour (AID 1224888); also: nearly all actives have a fitted effect of over 35% in size
Summary of the method: as §3

[14] = A CellTox Green Cytotoxicity Assay to monitor cytotoxicity in HepG2 cells - 8 hour (AID 1224890); also: nearly all actives have a fitted effect of over 45% in size; also: potency is read from the fitted curve at half-maximal effect
Summary of the method: as §5

[15] = qHTS assay to identify small molecule antagonists of the estrogen receptor alpha (ER-alpha) signaling pathway using the BG1 cell line in the presence of 0.1 nM 17-beta-estradiol - cell viability counter screen (AID 1259241); also: nearly all actives have a fitted effect of over 40% in size; also: potency is read from the fitted curve at half-maximal effect
Summary of the method: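 Viability in VM7Luc4E2 cells after 22 hr compound exposure under 0.1 nM 17beta-estradiol stimulation, by CellTiter-Fluor.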

[16] = A CellTox Green Cytotoxicity Assay to monitor cytotoxicity in HepG2 cells - 16 hour (AID 1224876); also: nearly all actives have a fitted effect of over 45% in size
Summary of the method: as §5

[17] = A CellTox Green Cytotoxicity Assay to monitor cytotoxicity in HepG2 cells - 24 hour (AID 1224878); also: nearly all actives have a fitted effect of over 45% in size; also: potency is read from the fitted curve at half-maximal effect
Summary of the method: as §5

[18] = A CellTox Green Cytotoxicity Assay to monitor cytotoxicity in HepG2 cells - 40 hour (AID 1224879); also: nearly all actives have a fitted effect of over 40% in size
Summary of the method: as §5

[19] = A CellTox Green Cytotoxicity Assay to monitor cytotoxicity in HepG2 cells - 32 hour (AID 1224883); also: nearly all actives have a fitted effect of over 50% in size; also: potency is read from the fitted curve at half-maximal effect
Summary of the method: as §5

[20] = qHTS RealTime-Glo MT Cell Viability Assay in HepG2 cells - 0 hour (AID 1224889); also: nearly all actives have a fitted effect of over 50% in size
Summary of the method: as §4
% is scaled to controls: 0 for no effect and ±100 for the full control effect.

O=c1c(O)c(-c2ccc(O)cc2O)oc2cc(O)cc(O)c12
inactive: Potency [1] | Potency [2] | max response [3] 7.77% | Potency [4] | Potency [5] | Potency [6] | Potency [7] | Potency [8] | Potency [9] | Potency [10] | Potency [11] | Potency [12] | Potency [13] | Potency [14] | Potency [15]

CC1(C)CCC[C@]2(C)[C@H]3CCO[C@]3(C)CC[C@@H]12
inactive: Potency [1] | Potency [2] | max response [3] 4.7% | Potency [16] | Potency [5] | Potency [17] | Potency [18] | Potency [6] | Potency [8] | Potency [19] | Potency [10] | Potency [11] | Potency [12] | Potency [20] | Potency [14] | Potency [15]

COc1cccc2c1C(=O)c1c(O)c3c(c(O)c1C2=O)C[C@@](O)(C(C)=O)C[C@@H]3O[C@H]1C[C@H](N)[C@H](O)[C@H](C)O1
active: Potency [1] 6.2 µM and 151 nM | Potency [2] 49.3 µM | Potency [3] 62 nM and 3 nM | Potency [9] 39.1 µM | Potency [10] 43.9 µM and 23.9 µM | Potency [11] 110 nM and 4.8 nM | Potency [12] 15.6 µM and 21.3 µM | Potency [14] 55.3 µM | Potency [15] 30.8 µM and 13.3 µM
43.9 µM (active) and inactive: Potency [7]
inactive: Potency [16] | Potency [17] | Potency [18] | Potency [6] | Potency [8] | Potency [20]
inactive and 30.1 nM (active): Potency [19]

CCCCCCCC
inactive: Potency [1] | Potency [2] | max response [3] -2.45% | Potency [16] | Potency [17] | Potency [18] | Potency [6] | Potency [7] | Potency [8] | Potency [19] | Potency [9] | Potency [10] | Potency [11] | Potency [12] | Potency [20] | Potency [14] | Potency [15]

O[C@@H]([C@H](O)[C@H](O)CBr)[C@H](O)CBr
inactive: Potency [1] | Potency [2] | max response [3] 2.46% | Potency [16] | Potency [5] | Potency [17] | Potency [18] | Potency [6] | Potency [7] | Potency [8] | Potency [19] | Potency [9] | Potency [10] | Potency [11] | Potency [12] | Potency [13] | Potency [14] | Potency [15]

CCCCNS(=O)(=O)c1ccc(C)cc1
active: Potency [17] 6.16 µM | Potency [19] 4.9 µM
inactive: Potency [1] | Potency [2] | max response [3] -16.6% | Potency [16] | Potency [5] | Potency [7] | Potency [8] | Potency [9] | Potency [10] | Potency [11] | Potency [12] | Potency [13] | Potency [20] | Potency [14] | Potency [15]

COc1ccc(NC(=O)CC(C)=O)cc1
inactive: Potency [1] | Potency [2] | max response [3] 8.59% | Potency [16] | Potency [5] | Potency [17] | Potency [18] | Potency [6] | Potency [8] | Potency [19] | Potency [9] | Potency [10] | Potency [11] | Potency [12] | Potency [20] | Potency [14]

Cc1cc(-n2nc3ccc(Cl)cc3n2)c(O)c(C(C)(C)C)c1
inactive: Potency [1] | Potency [2] | Potency [4] | Potency [16] | Potency [5] | Potency [17] | Potency [18] | Potency [6] | Potency [7] | Potency [8] | Potency [19] | Potency [9] | Potency [10] | Potency [11] | Potency [12] | Potency [20] | Potency [14]

CCN(CC)c1ccc2c(-c3ccc(S(=O)(=O)O)cc3S(=O)(=O)[O-])c3ccc(=[N+](CC)CC)cc-3oc2c1
active: Potency [15] 12.6 µM
inactive: Potency [1] | Potency [2] | Potency [4] | Potency [16] | Potency [5] | Potency [17] | Potency [18] | Potency [6] | Potency [7] | Potency [8] | Potency [19] | Potency [9] | Potency [10] | Potency [11] | Potency [12] | Potency [13] | Potency [20] | Potency [14]

Cc1ccc(C)cc1
inactive: Potency [1] | Potency [2] | Potency [4] | Potency [16] | Potency [5] | Potency [17] | Potency [18] | Potency [6] | Potency [7] | Potency [8] | Potency [19] | Potency [9] | Potency [10] | Potency [11] | Potency [12] | Potency [13] | Potency [20] | Potency [14] | Potency [15]

Cc1c(C)c2c(c(C)c1O)CC[C@@](C)(CCC[C@H](C)CCC[C@H](C)CCCC(C)C)O2
inactive: Potency [1] | Potency [2] | max response [3] -14.1% | Potency [16] | Potency [5] | Potency [17] | Potency [18] | Potency [6] | Potency [8] | Potency [19] | Potency [9] | Potency [10] | Potency [11] | Potency [12] | Potency [13] | Potency [20] | Potency [14] | Potency [15]

Cc1nc(-c2ccc(Cl)cc2)oc1COC(C)(C)C(=O)O
inactive: Potency [1] | Potency [2] | max response [3] 0.172% | Potency [16] | Potency [5] | Potency [17] | Potency [18] | Potency [6] | Potency [8] | Potency [19] | Potency [9] | Potency [10] | Potency [11] | Potency [12] | Potency [20] | Potency [14] | Potency [15]

Cl[Si](Cl)(c1ccccc1)c1ccccc1
inactive: Potency [1] | Potency [2] | max response [3] -3.91% | Potency [16] | Potency [5] | Potency [17] | Potency [18] | Potency [6] | Potency [8] | Potency [19] | Potency [10] | Potency [11] | Potency [12] | Potency [14] | Potency [15]

Nc1ccc(C(=O)O)c(O)c1
inactive: Potency [1] | Potency [2] | max response [3] -4.05% | Potency [16] | Potency [5] | Potency [6] | Potency [7] | Potency [19] | Potency [9] | Potency [10] | Potency [11] | Potency [12] | Potency [13] | Potency [15]

Nc1ccc(Oc2ccc(Cl)cc2)cc1
inactive: Potency [2] | Potency [16] | Potency [5] | Potency [17] | Potency [18] | Potency [6] | Potency [8] | Potency [19] | Potency [9] | Potency [10] | Potency [13] | Potency [20] | Potency [14] | Potency [15]
active: Potency [1] 21.4 µM | Potency [3] 21.4 µM | Potency [11] 24 µM
